These results are taken from PubChem BioAssay (NCI).

About 83,000 compounds went through this panel and 20% of them were active in at least one assay; those are over-represented in the sample as a whole.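 Cell lines were cultured in 96-well plates, exposed to a single compound concentration, and assessed for percent growth 48 hours later.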 A number with no mark means an inactive call. Activity calls are given as the source filed them. The calls were made as follows: active = growth percent below 10; inactive = the rest.

Some test systems named below: NCI-H23 lung; NCI-H226 lung; HOP-62 NSCLC; NCI-H460 lung; HOP-92 NSCLC; NCI-H522 lung; A549/ATCC NSCLC; 786-0 renal; COLO 205 colon; DU-145 prostate; K-562 leukemia; MALME-3M melanoma; MDA-MB-231 breast; RXF 393 renal; SF-268 CNS; SF-295 CNS; SF-539 CNS; UACC-257 melanoma; M14 melanoma; NCI-H322M lung.
Test in all cases: NCI-60 one-dose screen, 48 h (100 = growth as untreated, 0 = no growth, -100 = all killed)
Holding throughout (settings): 10 µM unless noted

As to `COc1cc(C(=O)Nc2cc(O)c(C/C=C(\C)CCC=C(C)C)c(O)c2)cc2c1O[C@]1(C)CC[C@@H](O)C(C)(C)[C@H]1C2`, the growth with NCI-H23 lung is 27.8%; in the assay with NCI-H226 lung, 40.5%; in the assay on HOP-62 NSCLC it was 8.47% (active); with NCI-H460 lung, 12.4%; with HOP-92 NSCLC, -2.91% (active); in the assay on NCI-H522 lung, 18.8%. For the same compound, the growth with A549/ATCC NSCLC is 11.9%; with 786-0 renal it was -6.12% (active); with COLO 205 colon, -22.2% (active); in the assay on DU-145 prostate, 27%; in the assay with K-562 leukemia, -31.5% (active); in the assay on MALME-3M melanoma, -5.78% (active). Also, the growth in the assay on MDA-MB-231 breast was -36.5% (active); with RXF 393 renal it was -40.3% (active); in the assay with SF-268 CNS it was 24.8%; in the assay with SF-295 CNS it was -36.2% (active); with SF-539 CNS, -41.7% (active); in the assay with UACC-257 melanoma, 24%. Moreover, the growth with M14 melanoma is -0.604% (active).

On to `Cc1ccc(SC2c3ccc(C)cc3Oc3nc(N)c(C#N)c(N)c32)cc1` (stereo not drawn), for which the growth was 82.8% in the assay with NCI-H23 lung; 92.8% in the assay with NCI-H226 lung; 89.8% in the assay on HOP-62 NSCLC; 101% with NCI-H460 lung; 66.6% in the assay with HOP-92 NSCLC; -53.4% (active) in the assay on NCI-H522 lung. Besides, the growth was 101% in the assay with A549/ATCC NSCLC; 91.4% with 786-0 renal; 62.8% in the assay with COLO 205 colon; 92.6% in the assay on DU-145 prostate; 4.29% (active) in the assay on K-562 leukemia; 31.9% with MALME-3M melanoma. Besides, the growth in the assay with MDA-MB-231 breast is 69.9%; with RXF 393 renal, 53.9%; in the assay on SF-268 CNS it was 82.8%; in the assay with SF-295 CNS, 103%; with SF-539 CNS, 90.5%; with UACC-257 melanoma, 94.6%. The growth in the assay on M14 melanoma was 94.9%.

`CCCCc1nc(Cl)c(C2CC(c3ccc(Cl)cc3)=NN2c2cc(Cl)cc(Cl)c2)[nH]1` (stereo not drawn): the growth was 69.5% in the assay on NCI-H23 lung; 92.3% in the assay on NCI-H226 lung; 52.9% in the assay on HOP-62 NSCLC; 30.2% in the assay with NCI-H460 lung; 94% in the assay on HOP-92 NSCLC; 32% with NCI-H522 lung. For the same compound, the growth in the assay with A549/ATCC NSCLC was 8.64% (active); in the assay on 786-0 renal, 41.3%; in the assay on COLO 205 colon, 96.1%; in the assay with DU-145 prostate it was 40.8%; with K-562 leukemia, 76.5%; in the assay with MALME-3M melanoma, 88.4%. Moreover, the growth was 80.3% in the assay with MDA-MB-231 breast; 43.3% in the assay on RXF 393 renal; 41.2% in the assay on SF-268 CNS; 74.3% in the assay with SF-295 CNS; 79.8% in the assay on SF-539 CNS; 94.8% in the assay with UACC-257 melanoma. The growth with M14 melanoma is 93.6%.

On to `CC1=C/C(=N\N=C2/C=C(C)CC(C)(C)C2)CC(C)(C)C1`, for which the growth was 102% in the assay on NCI-H23 lung; 92.7% in the assay on NCI-H322M lung; 90.9% in the assay on HOP-62 NSCLC; 104% with NCI-H460 lung; 92.3% with HOP-92 NSCLC; 81.4% with NCI-H522 lung. In addition, the growth is 88.6% in the assay with A549/ATCC NSCLC; 102% in the assay with 786-0 renal; 119% in the assay with COLO 205 colon; 105% in the assay with DU-145 prostate; 86.9% in the assay on K-562 leukemia; 96.4% in the assay with MALME-3M melanoma. Besides, the growth with MDA-MB-231 breast is 106%; in the assay with RXF 393 renal, 114%; in the assay on SF-268 CNS, 93.4%; in the assay on SF-295 CNS, 102%; with SF-539 CNS, 105%; in the assay with UACC-257 melanoma it was 90.2%. Besides, in the assay with M14 melanoma, the growth was 103%.

For `CC(C)NS(=O)(=O)c1cccc(-c2ccc3c4c(n(CCCN(C)C)c(=O)c3c2)-c2ccccc2C4=O)c1`, the growth with NCI-H23 lung is 98.6%; in the assay with NCI-H226 lung, 92.9%; in the assay with HOP-62 NSCLC, 101%; in the assay on NCI-H460 lung it was 28.5%; with HOP-92 NSCLC, 114%; in the assay with NCI-H522 lung it was 86.7%. Also, the growth in the assay with A549/ATCC NSCLC was 83.5%; with 786-0 renal, 33.8%; in the assay with COLO 205 colon, 98.9%; in the assay on DU-145 prostate, 108%; with K-562 leukemia, -57.8% (active); in the assay with MALME-3M melanoma it was 91.6%. Also, the growth in the assay with MDA-MB-231 breast was 83.8%; with RXF 393 renal, 96.1%; in the assay on SF-268 CNS it was 103%; in the assay on SF-295 CNS, 104%; in the assay on SF-539 CNS it was 90.7%; in the assay with UACC-257 melanoma, 107%. In addition, the growth in the assay with M14 melanoma was 104%.

As to `O=C(Nc1ccc(S(=O)(=O)NC2CCCCCC2)cc1)C(c1ccccc1)S(=O)(=O)c1ccc(F)cc1` (stereo not drawn), the growth in the assay with NCI-H23 lung is 9.28% (active); with NCI-H226 lung, -21.5% (active); with HOP-62 NSCLC it was -17.4% (active); in the assay on NCI-H460 lung, 1.37% (active); with HOP-92 NSCLC, -12.2% (active); in the assay on NCI-H522 lung, -16% (active). Moreover, the growth is -12.4% (active) in the assay on A549/ATCC NSCLC; 20.4% in the assay with 786-0 renal; -18% (active) with COLO 205 colon; 9.51% (active) in the assay on DU-145 prostate; 7.42% (active) in the assay on K-562 leukemia; -4.32% (active) in the assay with MALME-3M melanoma. For the same compound, the growth was 13.8% with MDA-MB-231 breast; -33.6% (active) with RXF 393 renal; 24.3% in the assay on SF-268 CNS; -13.8% (active) in the assay with SF-295 CNS; 9.02% (active) with SF-539 CNS; -24.6% (active) in the assay on UACC-257 melanoma. The growth in the assay on M14 melanoma is 2.29% (active).

In the case of `COc1ccc2[nH]c(-c3ccccc3)c(C=C(C#N)C#N)c2c1`, the growth in the assay on NCI-H23 lung was 23.4%; with NCI-H226 lung it was 55.1%; with HOP-62 NSCLC, 37.4%; in the assay on NCI-H460 lung, 15.3%; in the assay on HOP-92 NSCLC it was -7.8% (active); with NCI-H522 lung, -18.4% (active). Further, the growth with A549/ATCC NSCLC is 37%; in the assay with 786-0 renal, 33.9%; with COLO 205 colon, 38.2%; in the assay with DU-145 prostate, 35.2%; in the assay on K-562 leukemia it was -11.9% (active); with MALME-3M melanoma, 55.1%. Moreover, the growth is 57.9% in the assay with MDA-MB-231 breast; 22.4% in the assay with RXF 393 renal; 49.1% in the assay with SF-268 CNS; -35.2% (active) with SF-295 CNS; 14% in the assay on SF-539 CNS; 69.8% in the assay on UACC-257 melanoma. Also, the growth in the assay with M14 melanoma is 5.54% (active).
